In PubChem BioAssay (NCI):
This is part of a sample that, as a whole, favours compounds with a hit. Of some 79,000 tested, about 15% had one in any assay. Unmarked numbers belong to inactive results. Active and inactive are the calls of the source. Cut-off read from the data, not from the text of the source: active = growth inhibition above about 70%; inactive = the rest.

Assays:
[1] = NCI Yeast Anticancer Drug Screen. Data for the rad50 strain (AID 155);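 note: 0% = growth of vehicle-only cultures of the same strain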; details: S. cerevisiae rad50 strain growth inhibition, active compounds read high
Method in brief: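 Compounds were tested on a yeast strain with an engineered DNA damage repair alteration; the reported value is growth inhibition normalised to vehicle treatment.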

[2] = NCI Yeast Anticancer Drug Screen. Data for the mec2-1 strain (AID 157); details: S. cerevisiae mec2-1 strain, active compounds read high
Method in brief: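 Yeast mec2-1 mutant treated with compound. Readout: growth inhibition vs vehicle controls.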

[3] = NCI Yeast Anticancer Drug Screen. Data for the sgs1 mgt1 strain (AID 161);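 note: 0% = growth of cultures given vehicle only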; details: S. cerevisiae sgs1 mgt1 strain, active compounds read high
Method in brief: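 Inhibition of yeast growth, normalised to vehicle-treated controls, is reported for a strain bearing genetic alterations in DNA damage repair.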

[4] = NCI Yeast Anticancer Drug Screen. Data for the cln2 rad14 strain (AID 165);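 note: 0% = growth equal to vehicle treated cultures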; details: S. cerevisiae cln2 rad14 strain, active compounds read high
Method in brief: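 cln2 rad14 yeast strain; compound exposure; growth inhibition read vs vehicle controls.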

[5] = NCI Yeast Anticancer Drug Screen. Data for the bub3 strain (AID 167); details: S. cerevisiae bub3 mutant strain, active compounds read high
Method in brief: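 Growth of a checkpoint-deficient yeast mutant is measured after compound exposure. Values represent inhibition relative to vehicle.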

[6] = NCI Yeast Anticancer Drug Screen. Data for the mlh1 rad18 strain (AID 175); details: S. cerevisiae mlh1 rad18 strain growth inhibition, active compounds read high
Method in brief: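 Yeast w/ defined DNA-repair lesions; compound exposure; growth vs vehicle controls → % inhibition.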

[7] = at 5.0 µM (retest, dose inferred, filed as 0.5)
[8] = at 50.0 µM (retest, dose inferred, filed as 5.0)

SMILES | growth inhibition [1, 7] | growth inhibition [1, 8] | growth inhibition ([1]; at 50.0 µM) | growth inhibition [2, 7] | growth inhibition [2, 8] | growth inhibition ([2]; at 50.0 µM) | growth inhibition [3, 7] | growth inhibition [3, 8] | growth inhibition ([3]; at 50.0 µM) | growth inhibition [4, 7] | growth inhibition [4, 8] | growth inhibition ([4]; at 50.0 µM) | growth inhibition [5, 7] | growth inhibition [5, 8] | growth inhibition ([5]; at 50.0 µM) | growth inhibition [6, 7] | growth inhibition [6, 8] | growth inhibition ([6]; at 50.0 µM)
Cc1cccc2ccc3cc(CC(=O)O)c4cccc(C)c4c3c12 | 45% | 99% (active) | 99.7% (active) | 33% | 99% (active) | 99.8% (active) | 42% | 99% (active) | 99.8% (active) | 33% | 99% (active) | 99.5% (active) | 32% | 99% (active) | 99.8% (active) | 36% | 99% (active) | 99.7% (active)
COC1=C(NC(C)=O)C(=O)c2nc(-c3nc(C(=O)O)c(C)c(-c4ccc(OC)c(OC)c4O)c3N)ccc2C1=O | 59% | 93% (active) | 78.4% (active) | 28% | 79% (active) | 69.7% | 43% | 92% (active) | 68.7% | 38% | 90% (active) | 57.1% | 15% | 70% (active) | 55.8% | 48% | 89% (active) | 87% (active)
CCCCN(CCCC)CCC(=O)c1ccc2c(ccc3ccccc32)c1 | 19% | 99% (active) | 96.3% (active) | 7% | 99% (active) | 95.5% (active) | 20% | 99% (active) | 98.8% (active) | 21% | 99% (active) | 87% (active) | 47% | 98% (active) | 99% (active) | 12% | 99% (active) | 98.8% (active)
CCc1cccc(CC)c1Nc1nc2c(s1)C(=O)c1ccccc1C2=O | 100% (active) | 99% (active) | 89.5% (active) | 100% (active) | 99% (active) | 91.9% (active) | 100% (active) | 99% (active) | 92.7% (active) | 87% (active) | 98% (active) | 90.3% (active) | 100% (active) | 99% (active) | 92.2% (active) | 99% (active) | 98% (active) | 90.8% (active)
CCN1C2=NC(=O)N(C)C(=O)C2(Cl)C(C(SC)S(=O)(=O)c2ccc(C)cc2)c2ccccc21 (configuration not stated) | 22% | 22% | 88.1% (active) | 7% | 7% | 86.3% (active) | 15% | 15% | 81.7% (active) | 18% | 18% | 90% (active) | 1% | 1% | 89.5% (active) | 2% | 2% | 84.7% (active)
C(=NCCC[Si]12OCCN(CCO1)CCO2)c1ccc(C=NCCC[Si]23OCCN(CCO2)CCO3)cc1 | 3% | -3% | 38.1% | 2% | 3% | 98.3% (active) | -1% | -2% | 1.65% | 3% | -4% | 87.7% (active) | 1% | -3% | 76.5% (active) | 3% | 3% | 54%
CCCCCCCCCCCCCCC(=O)OCC[N+](C)(C)C | 33% | 98% (active) | 90.2% (active) | 24% | 98% (active) | 93% (active) | 45% | 99% (active) | 92.8% (active) | 33% | 98% (active) | 85.3% (active) | 44% | 99% (active) | 91.8% (active) | 27% | 97% (active) | 91.2% (active)
Cc1ccc(S(=O)(=O)NNC2Oc3cc4c(cc3C(c3ccccc3O)C2C)OCO4)cc1 (configuration not stated) | -12% | 98% (active) | 97.4% (active) | -3% | 98% (active) | 95.7% (active) | -2% | 98% (active) | 95.7% (active) | 19% | 97% (active) | 97% (active) | -11% | 98% (active) | 96.2% (active) | 22% | 97% (active) | 96.2% (active)
O=C1OC2(CCCCC2)OC(=O)C1=Cc1ccc([N+](=O)[O-])s1 | 9% | 99% (active) | 56.1% | 6% | 100% (active) | 27.4% | 9% | 99% (active) | 99.8% (active) | 4% | 61% | 10% | 0% | 99% (active) | 22.6% | 14% | 99% (active) | 30.7%
C/C(=N\NC(=S)Nc1ccc(N(C)C)cc1)c1ccccn1 | -1% | 23% | 72.2% (active) | -4% | 68% | 97.5% (active) | -2% | 74% (active) | 79.7% (active) | 1% | 72% (active) | 31.8% | -1% | 35% | 46.3% | -7% | 78% (active) | 82.3% (active)
O=C(O)C(Br)C(Br)C(=O)Nc1ccc(Cl)c(Cl)c1 (configuration not stated) | 91% (active) | 99% (active) | 96.3% (active) | 52% | 99% (active) | 98.1% (active) | 85% (active) | 99% (active) | 96.8% (active) | 25% | 99% (active) | 84.7% (active) | 96% (active) | 100% (active) | 98.8% (active) | 48% | 99% (active) | 96% (active)
O=C(CC(=O)c1ccccc1)CC(=O)c1cccc(Cl)c1 | -1% | 87% (active) | 81.1% (active) | 5% | 89% (active) | 65% | -1% | 87% (active) | 76.2% (active) | -9% | 77% (active) | 18.4% | 8% | 94% (active) | 78.5% (active) | 4% | 93% (active) | 85.2% (active)
NC(C(=O)O)C1=CCCCCC1 (configuration not stated) | 2% | -6% | 49.5% | 20% | 66% | 13.8% | 6% | -1% | 9.35% | 12% | 54% | -6.65% | 63% | 98% (active) | -5.95% | -3% | -4% | 15.4%
CC(=O)OC1CCC2(C)C(C1)C(OC(C)=O)CC1C3CCC(c4cccc(=O)o4)C3(C)CCC12 (configuration not stated) | 2% | 64% | 85.1% (active) | 11% | 84% (active) | 86.7% (active) | 17% | 72% (active) | 84.8% (active) | 5% | 76% (active) | 84.9% (active) | -2% | 79% (active) | 81.2% (active) | -6% | 66% | 85% (active)
O=C1NN(C2=NNC3(C(=O)N2)c2ccccc2-c2ccccc23)C(c2ccccc2)=N/C1=C/c1ccc(Cl)cc1 | -9% | -5% | 32.4% | -13% | -5% | 17.4% | -1% | 6% | -13.5% | -10% | 3% | -3.25% | -16% | -16% | 18.4% | -48% | -10% | 44.1%
Fc1ccc(NC(=S)SCc2ccccc2)cc1F | 4% | 89% (active) | 97.3% (active) | 2% | 92% (active) | 99% (active) | 5% | 94% (active) | 99.2% (active) | -6% | 81% (active) | 92.5% (active) | 6% | 95% (active) | 89.8% (active) | 0% | 97% (active) | 99.2% (active)
CS(=O)(=O)N1C(=O)C2C3CCC(O3)C2C1=O (configuration not stated) | -142% | 91% (active) | 73.5% (active) | -46% | 71% (active) | 57.7% | -61% | 52% | 26.4% | -56% | 73% (active) | 19.5% | -74% | 64% | 40.8% | -145% | 75% (active) | 42.6%
O=[N+]([O-])c1ccc(N2N=NC(CN3CCOCC3)C2N2CCOCC2)cc1 (configuration not stated) | 5% | 42% | 77.5% (active) | 0% | 23% | 47.3% | 1% | 56% | 47.5% | 0% | 28% | 24.5% | 2% | 32% | 7.85% | 3% | 47% | 60.1%
O=C(O)c1cccc2c1Oc1c(cccc1C(=O)O)S2 | 3% | 1% | 98.3% (active) | 0% | 9% | 98.2% (active) | 0% | 3% | 98.3% (active) | 2% | 6% | 98.2% (active) | 1% | 1% | 98.8% (active) | 2% | -2% | 98.5% (active)
